Assay [1] can be described thus: antimalarial activity against Dd2 strain (AID 2302;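 active = growth inhibition above 50% at the single 2 µM test dose, taken to imply half-maximal potency below 2 µM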;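 note: 0% = DMSO untreated growth and 100% = chloroquine plus artemisinin killed control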). To be noted: P. falciparum Dd2 in RBCs, LDH growth readout, 72 h; at 2 µM; hits give high values.
Assay [2] in a line: HepG2 cytotoxicity, primary screen, cytotoxicity control for P. falciparum antimalarial project, cell-based, ATP luminescence (AID 2303;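 active = inhibition above 50%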;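 note: 0% = DMSO wells and 100% = digitonin-killed cells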). To be noted: HepG2 viability, 24-48 h, at 10 µM, hits give high values.
The target of assay [3] is L-lactate dehydrogenase (Plasmodium falciparum (isolate CDC / Honduras)) (UniProt Q27743). The assay is described as follows: PfLDH activity inhibition – cell lysate, 3D7 strain, counter-screen for P. falciparum growth inhibition project (AID 2304).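 Note: 0% = vehicle and 100% = reference inhibitor.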 The note with it: P. falciparum 3D7 crude extract, LDH APAD/NBT absorbance; at 2 µM; hits give high values. In general terms: Counterscreens check selectivity or assay interference.

The nature of assay [4]: inhibition of 3D7 malaria parasite growth – strain 3D7 (AID 2306).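 Note: 0% = DMSO wells and 100% = chloroquine plus artemisinin control wells.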 The note with it: P. falciparum 3D7 erythrocytic growth, LDH absorbance, 72 h; at 2 µM; hits give high values.
In assay [5] the target is Calcium-dependent protein kinase 1 (Plasmodium falciparum (isolate 3D7)) (UniProt P62344). Description: PfCDPK1 kinase inhibitors, biochemical, TCAMS library (AID 1159585; cut-off not given, nearly all actives have IC50 up to about 0.98 µM;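 note: inhibitors leave more ATP so luminescence rises with inhibition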). The note with it: recombinant PfCDPK1, Kinase-Glo ATP depletion luminescence. A general note: Kinase-Glo reads ATP consumption through a luciferase reaction.
Assay [6] deals with Plasmodium falciparum protein kinase 6 (PK6, PF3D7_1337100) (UniProt Q8IDW1). Description: PfPK6 kinase inhibitors, biochemical, TCAMS library (AID 1159586). To be noted: recombinant PfPK6, Kinase-Glo ATP depletion luminescence.
Assay [7] addresses Protein kinase 7 (PK7), Plasmodium falciparum 3D7 (PF3D7_0213400) (UniProt Q7YTF7). Description: inhibition of Plasmodium PK7 catalytic activity – biochemical, TCAMS antimalarial set, Kinase-Glo luminescence (AID 1159587). The note with it: recombinant PfPK7, Kinase-Glo ATP depletion luminescence.
Assay [8] addresses Calcium-dependent protein kinase 4 (Plasmodium falciparum (isolate 3D7)) (UniProt Q8IBS5). Description: PfCDPK4 kinase inhibitors, biochemical, TCAMS library (AID 1159588; cut-off not given, nearly all actives have IC50 up to about 0.91 µM). The note with it: recombinant PfCDPK4, Kinase-Glo ATP depletion luminescence.

Values without a mark were called inactive. For some assays here: Results with a measured potency or affinity are listed apart. Active and inactive are the calls of the source. Unless noted, the rule behind the calls is not given here.

Protein kinase 7 (PK7), Plasmodium falciparum 3D7 (PF3D7_0213400), sequence (Q7YTF7 1-343): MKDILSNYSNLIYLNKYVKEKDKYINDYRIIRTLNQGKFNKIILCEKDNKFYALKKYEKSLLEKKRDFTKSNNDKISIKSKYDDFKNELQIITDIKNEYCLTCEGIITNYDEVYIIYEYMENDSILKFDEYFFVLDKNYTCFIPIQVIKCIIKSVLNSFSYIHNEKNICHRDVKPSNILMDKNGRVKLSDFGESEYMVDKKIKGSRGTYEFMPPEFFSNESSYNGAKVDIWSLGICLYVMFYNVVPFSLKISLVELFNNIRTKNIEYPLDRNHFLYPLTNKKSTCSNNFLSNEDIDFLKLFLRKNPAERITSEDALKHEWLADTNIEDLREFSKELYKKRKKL
Calcium-dependent protein kinase 4 (Plasmodium falciparum (isolate 3D7)), sequence (Q8IBS5 whole entry, looked up): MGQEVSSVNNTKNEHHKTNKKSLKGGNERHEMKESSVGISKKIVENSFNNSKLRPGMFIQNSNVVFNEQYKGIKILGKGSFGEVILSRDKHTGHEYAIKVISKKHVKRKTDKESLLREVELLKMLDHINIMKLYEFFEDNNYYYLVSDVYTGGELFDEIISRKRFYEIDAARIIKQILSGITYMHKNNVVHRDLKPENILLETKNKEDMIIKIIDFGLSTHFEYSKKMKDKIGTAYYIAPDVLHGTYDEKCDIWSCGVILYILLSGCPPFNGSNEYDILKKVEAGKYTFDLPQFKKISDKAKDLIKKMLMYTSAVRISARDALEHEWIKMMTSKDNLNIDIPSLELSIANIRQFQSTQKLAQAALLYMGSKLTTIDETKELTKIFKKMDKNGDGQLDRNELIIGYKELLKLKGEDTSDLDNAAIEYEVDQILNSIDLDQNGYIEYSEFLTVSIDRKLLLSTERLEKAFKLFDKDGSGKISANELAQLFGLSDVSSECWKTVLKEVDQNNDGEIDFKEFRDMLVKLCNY
L-lactate dehydrogenase (Plasmodium falciparum (isolate CDC / Honduras)), sequence (Q27743 whole entry, looked up): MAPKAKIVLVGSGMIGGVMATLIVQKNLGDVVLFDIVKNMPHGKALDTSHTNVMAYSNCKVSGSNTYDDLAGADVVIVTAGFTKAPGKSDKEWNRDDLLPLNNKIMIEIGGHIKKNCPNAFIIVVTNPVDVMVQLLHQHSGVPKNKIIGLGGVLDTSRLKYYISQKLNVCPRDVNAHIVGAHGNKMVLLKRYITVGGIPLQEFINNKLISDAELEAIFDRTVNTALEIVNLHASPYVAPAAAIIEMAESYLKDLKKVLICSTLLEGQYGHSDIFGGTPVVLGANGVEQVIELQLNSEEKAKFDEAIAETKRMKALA
Calcium-dependent protein kinase 1 (Plasmodium falciparum (isolate 3D7)), sequence (P62344 whole entry, looked up): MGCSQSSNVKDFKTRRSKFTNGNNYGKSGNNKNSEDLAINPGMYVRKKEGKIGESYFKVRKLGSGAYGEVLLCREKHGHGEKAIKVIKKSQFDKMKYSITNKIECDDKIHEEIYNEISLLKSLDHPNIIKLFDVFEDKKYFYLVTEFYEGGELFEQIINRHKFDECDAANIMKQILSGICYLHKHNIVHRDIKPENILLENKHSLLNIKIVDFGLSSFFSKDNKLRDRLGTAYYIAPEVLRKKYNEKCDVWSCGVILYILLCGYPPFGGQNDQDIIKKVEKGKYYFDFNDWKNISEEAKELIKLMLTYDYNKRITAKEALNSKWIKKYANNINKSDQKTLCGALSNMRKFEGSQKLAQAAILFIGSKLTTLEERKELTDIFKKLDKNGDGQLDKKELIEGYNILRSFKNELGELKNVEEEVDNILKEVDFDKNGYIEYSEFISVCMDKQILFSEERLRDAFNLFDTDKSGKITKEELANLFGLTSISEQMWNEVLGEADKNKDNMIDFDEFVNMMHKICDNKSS
Plasmodium falciparum protein kinase 6 (PK6, PF3D7_1337100), sequence (Q8IDW1 1-305): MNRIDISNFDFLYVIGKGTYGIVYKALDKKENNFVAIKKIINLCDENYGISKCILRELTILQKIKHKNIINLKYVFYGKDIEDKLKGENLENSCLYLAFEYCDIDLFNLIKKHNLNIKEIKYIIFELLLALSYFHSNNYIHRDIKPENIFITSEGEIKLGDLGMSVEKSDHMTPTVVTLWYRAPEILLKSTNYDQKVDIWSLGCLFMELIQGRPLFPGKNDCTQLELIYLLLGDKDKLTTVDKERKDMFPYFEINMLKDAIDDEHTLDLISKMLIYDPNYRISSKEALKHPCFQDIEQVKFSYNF

As a reminder, the inhibition is the relative decrease from the control value, in per cent. Consider `Nc1nccc2ccc(-c3ccc4ncccc4c3)cc12`, for which the growth inhibition in assay [1] and in assay [4] was 100% (active) throughout. In addition, the inhibition is 97% (active) in assay [2] and -7% in assay [3]. In addition, the result in assay [5], in assay [6], in assay [7] and in assay [8] was inactive.

For `COc1cc(Nc2nc(N)n(C(=O)c3ccc4c(c3)OCO4)n2)cc(OC)c1OC`, the growth inhibition in assay [1] is 40%; in assay [4] it was 90% (active). Further, the inhibition was 60% (active) in assay [2] and 1% in assay [3]. For the same compound, the result in assay [5], in assay [6], in assay [7] and in assay [8] was inactive.

For the compound `CCN(c1ccccc1)S(=O)(=O)c1ccc(OC)c(NC(=O)c2cccc(C(F)(F)F)c2)c1`, the growth inhibition in assay [1] is 70% (active); in assay [4], 90% (active). Further, the inhibition is 9% in assay [2] and -2% in assay [3]. For the same compound, the result in assay [5], in assay [6], in assay [7] and in assay [8] was inactive.

With `COc1ccc(-c2cccc(NC(=O)c3ccc(Cl)cc3)c2)cc1CN1CCNCC1`, the growth inhibition was 22% in assay [1] and 96% (active) in assay [4]. Also, the values for the inhibition in assay [2] and in assay [3] were 52% (active) and -3%, respectively. The outcome in assay [5], in assay [6], in assay [7] and in assay [8] was inactive.

For `CC(=O)C1=NN(c2ccc(Cl)cc2)C(c2cccs2)N1c1ccccc1` (configuration not stated), the growth inhibition in assay [1] is 70% (active); in assay [4] it was 88% (active). Further, the inhibition in assay [2] is -3%; in assay [3] it was 3%. In addition, the result in assay [5], in assay [6], in assay [7] and in assay [8] was inactive.

For `NC(=O)c1cccc(C(=O)Nc2cccc(-c3ccc(-c4nc5ccccc5[nH]4)s3)c2)c1`, the growth inhibition in assay [1] is 69% (active); in assay [4] it was 95% (active). Moreover, the inhibition was 37% in assay [2] and 1% in assay [3]. In addition, the outcome in assay [5], in assay [6], in assay [7] and in assay [8] was inactive.

Take `CC(C)[C@H](NC(=O)c1ccc(O)c(-c2ccc(Cl)c(Cl)c2)c1)C(=O)NCCN1CCOCC1`: the growth inhibition in assay [1] is 44%; in assay [4], 95% (active). Further, the figures for the inhibition in assay [2] and in assay [3] were -4% and -1%, respectively. In addition, the outcome in assay [5], in assay [6], in assay [7] and in assay [8] was inactive.

For the compound `CS(=O)(=O)Nc1cccc(-c2cnc3[nH]cc(-c4cc(N)cc(C(=O)O)c4)c3c2)c1`, the growth inhibition in assay [1] and in assay [4] was 96% (active) each time. For the same compound, the inhibition is 40% in assay [2] and 0% in assay [3]. Besides, the result in assay [5], in assay [6], in assay [7] and in assay [8] was inactive.

For the compound `CSc1ccc2ccccc2c1CNCCCCCCNCc1c(SC)ccc2ccccc12`, the growth inhibition in assay [1] was 74% (active); in assay [4], 99% (active). The inhibition in assay [2] was 83% (active); in assay [3], 3%. Besides, the outcome in assay [5], in assay [6], in assay [7] and in assay [8] was inactive.

With `Fc1ccc2nc(-c3ccc(-c4cccc(CN5CCCCC5)c4)cc3)[nH]c2c1`, the growth inhibition is 101% (active) in assay [1] and 100% (active) in assay [4]. Moreover, the inhibition in assay [2] was 10%; in assay [3] it was -6%. Further, the outcome in assay [5], in assay [6], in assay [7] and in assay [8] was inactive.

For the compound `c1ccc2[nH]c(-c3ccc(-c4ccc(CN5CCN(CCN6CCOCC6)CC5)cc4)cc3)nc2c1`, the growth inhibition in assay [1] is 99% (active); in assay [4], 98% (active). Besides, the inhibition in assay [2] is 43%; in assay [3] it was -1%. Moreover, the outcome in assay [5], in assay [6], in assay [7] and in assay [8] was inactive.

For the compound `COc1ccccc1Cn1ccnc1SCC(=O)Nc1cccc(C(F)(F)F)c1`, the growth inhibition was 73% (active) in assay [1] and 86% (active) in assay [4]. For the same compound, the inhibition in assay [2] is -6%; in assay [3], -2%. Moreover, the result in assay [5], in assay [6], in assay [7] and in assay [8] was inactive.

For the compound `O=C1NC(=O)C(c2cccc(NC(=O)c3ccncc3)c2)=C1c1ccccc1`, the figures for the growth inhibition in assay [1] and in assay [4] were -3% and 101% (active), respectively. The inhibition in assay [2] was 5%; in assay [3], 3%. In addition, the outcome in assay [5], in assay [6], in assay [7] and in assay [8] was inactive.

For `CC(C)COc1ccc(Cl)cc1Cc1nc(-c2nc3ccc(CN4CCCC4)cc3[nH]2)co1`, the growth inhibition in assay [1] is 66% (active); in assay [4], 101% (active). For the same compound, the values for the inhibition in assay [2] and in assay [3] were 50% (active) and -1%, respectively. The outcome in assay [5], in assay [6], in assay [7] and in assay [8] was inactive.

For the compound `N#Cc1ccc(N2CCN(Cc3ccc(-c4ccc(-c5nc6ccc(F)cc6[nH]5)s4)cc3)CC2)nc1`, the growth inhibition in assay [1] is 78% (active); in assay [4], 100% (active). In addition, the results for the inhibition in assay [2] and in assay [3] were 12% and 3%, respectively. In addition, the result in assay [5], in assay [6], in assay [7] and in assay [8] was inactive.

Consider `O=S(=O)(c1cc(Cl)ccc1Cl)N1CCCCC(c2ccc(C(F)(F)F)cc2)=N1`, for which the growth inhibition is 68% (active) in assay [1] and 87% (active) in assay [4]. The results for the inhibition in assay [2] and in assay [3] were 15% and -1%, respectively. The result in assay [5], in assay [6], in assay [7] and in assay [8] was inactive.

For the compound `CN(C)c1ccc2c(c1)Sc1cc(N(C)C)ccc1N2C(=O)c1cccc(C(=O)O)c1`, the growth inhibition in assay [1] was 73% (active); in assay [4], 99% (active). Besides, the inhibition in assay [2] is 8%; in assay [3], -3%. For the same compound, the outcome in assay [5], in assay [6], in assay [7] and in assay [8] was inactive.

Turning to `c1ccc(Oc2ccc(Nc3ccnc4cc(-c5csc(CNCCN6CCOCC6)n5)ccc34)cc2)cc1`, the growth inhibition in assay [1] is 99% (active); in assay [4], 101% (active). In addition, the inhibition in assay [2] was -1%; in assay [3] it was 0%. The outcome in assay [5], in assay [6], in assay [7] and in assay [8] was inactive.

In the case of `CSc1ccc(CN2CCC(NC(=O)c3ccc(-c4cccc(Cl)c4)s3)CC2)cc1`, the values for the growth inhibition in assay [1] and in assay [4] were 19% and 86% (active), respectively. Moreover, the inhibition in assay [2] was 75% (active); in assay [3], -2%. Besides, the outcome in assay [5], in assay [6], in assay [7] and in assay [8] was inactive.
